Among the data in PubChem BioAssay (NCI) are growth values, retold here.

The structures appear in SMILES notation. About 83,000 compounds went through this panel and 20% of them were active in at least one assay; those are over-represented in the sample as a whole.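 How to read the values: 0–100, growth inhibition (40 = 60% inhibited); 0, no net growth; -100 to 0, cell death (-40 = 40% of starting cells died; -100 = all dead).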 The source made the active and inactive calls. Rule for the calls: active = growth percent below 10; inactive = the rest.

This experiment relates to HL-60(TB) leukemia. In words: NCI-60 one-dose screen, 48 h (100 = growth as untreated, 0 = no growth, -100 = all killed). The conditions noted are these: 10 µM unless noted.
For the molecule `N=C(N)c1ccc(-c2ccc(-c3ccc(-c4cccs4)s3)s2)cc1`, the growth is 100% (inactive).
For `C(=C\c1ccncc1)/c1ccncc1` the value was 105% (inactive).
The same measure for `COC(=O)C(Cc1ccccc1)n1cc(COc2nc(Cl)nc(Nc3ccc(Cl)cc3)n2)nn1` (stereo not given): 72.2% (inactive); for `CS(=O)(=O)c1nccc(-c2c(-c3cccc(OCc4ccc(F)cc4)c3)nc3sccn23)n1`: 43.7% (inactive); for `N#C/C(=C\c1c(-c2ccccc2)[nH]c2ccccc12)C(=O)c1ccc(Cl)cc1`: 12.7% (inactive).
Regarding `Cc1ccc2nc(-c3ccc(N(C)C)c(Br)c3)cn2c1`, the growth is 36.8% (inactive).
For `Cc1ccc2c(/C=C/C(=O)c3cc(CN4CCOCC4)c(O)c4nc(C)ccc34)cc(CN3CCOCC3)c(O)c2n1` the value was -25.2% (active).
For `Nc1nc(-c2cccnc2)nc2c1sc(=S)n2-c1ccccc1` the value was 99.3% (inactive); for `O=C(Nc1cccc(-n2cc(-c3ccncc3)c(-c3ccc(Cl)c(O)c3)n2)c1)Nc1ccc(Cl)c(C(F)(F)F)c1`, -11.2% (active).
For `O=C(N/N=C/c1ccccc1O)c1ccccc1Nc1ccnc(C(F)(F)F)c1` the value was 7.92% (active); for `O=C(c1ccc(Br)cc1)C(Br)C(c1ccc(Cl)cc1)C(c1ccccc1)[N+](=O)[O-]` (stereo not given), 99.3% (inactive); for `O=C(Nc1ccc(F)cc1)Nc1ccc(Cl)c([N+](=O)[O-])c1`, -15.6% (active).
As to `COc1cc(/C=C/C(=O)c2ccc(Nc3ncnc4ccccc34)cc2)cc(OC)c1`, the growth was 55.5% (inactive).
For `O=C(O)C(CCc1ccccc1)NCc1ccccc1` (stereo not given) the value was 110% (inactive); for `N#C/C(=C(/O)CCCO)c1nc2ccccc2c(=O)[nH]1`, 102% (inactive).
For `Cc1c(C(=O)C(SC(=S)N2CCOCC2)SC(=S)N2CCOCC2)nnn1-c1ccc([N+](=O)[O-])cc1` the value was 91.3% (inactive).
The same measure for `O=C1OCC2=C1C(c1cccc([N+](=O)[O-])c1)c1cc3c(cc1N2CCO)CCC3` (stereo not given): -26.9% (active); for `O=C1CNCCN1`: 99.5% (inactive).
`CCCCNC(=O)Oc1ccc(/C(=C(/CC)Cc2ccccc2)c2ccc(OCCCN(C)C)cc2)cc1`: the growth is 78% (inactive).
For `Cc1ccc2c(C)c3c(ccc4ccccc43)c[n+]2c1` the value was 94.4% (inactive); for `O=C1C(Cl)=C(NCCCCCCNC2=C(Cl)C(=O)c3ccccc3C2=O)C(=O)c2ccccc21`, 55.7% (inactive).
With `CCCCCCc1cc(N=Nc2ccc(S(=O)(=O)Nc3cc(C)nc(C)n3)cc2)c(O)cc1O`, the growth was 94.4% (inactive).
The same measure for `COc1cc(OC)c2cc(C(=O)O)c(=O)oc2c1`: 66% (inactive).
The same measure for `COc1cc([C@@H]2c3cc4c(cc3[C@H](O)[C@H]3COC(=O)[C@H]23)OCO4)cc(OC)c1OC`: -50.2% (active).
Turning to `CC1(c2ccc(Cl)cc2)OC(=O)CC(=O)O1`, the growth is 74.7% (inactive).
With `Cc1cc2c(C(C)C)c(O)c(O)c(C=NCc3ccoc3)c2c(O)c1-c1c(C)cc2c(C(C)C)c(O)c(O)c(C=NCc3ccco3)c2c1O`, the growth was 9.25% (active).
The same measure for `Cc1ccc(C(=O)Nc2ccc(CN3CCN(C)CC3)c(C(F)(F)F)c2)cc1C#Cc1cnc(N)cc1C#N`: -53.5% (active); for `CCn1cc(C(=O)NN=C2CCCC2)c(=O)c2ccc(C)nc21`: 98.8% (inactive); for `O=[N+]([O-])c1cc(-c2ccccc2)c(O)c([N+](=O)[O-])c1`: 57.1% (inactive).
For `O=C1OC(c2ccc(Cl)c(Cl)c2)=C/C1=C/c1cccc([N+](=O)[O-])c1` the value was 103% (inactive).
On to `N#Cc1cccc(OCc2nc(N)nc(N)c2-c2ccc(Cl)c(Cl)c2)c1`, for which the growth is 29.8% (inactive).
The same measure for `CC1CC(O)CC(C)(C)C1` (stereo not given): 80.8% (inactive); for `O=NN(CCCl)C(=O)Nc1ccc(NC(=O)N(CCCl)N=O)cc1`: 94.8% (inactive).
For `O=S(=O)(Nc1ncccn1)c1ccc(Nc2ccc3nnc(-c4ccncc4)n3n2)cc1` the value was 101% (inactive); for `Cc1cc(O)ccc1Sc1ccccc1[N+](=O)[O-]`, 115% (inactive); for `CO[C@H]1C[C@@H]2CC[C@@H](C)[C@@](O)(O2)C(=O)C(=O)N2CCCC[C@H]2C(=O)O[C@H]([C@H](C)C[C@@H]2CC[C@@H](OP(C)(C)=O)[C@H](OC)C2)CC(=O)[C@H](C)/C=C(\C)[C@@H](O)[C@@H](OC)C(=O)[C@H](C)C[C@H](C)\C=C/C=C/C=C/1C`, 76.4% (inactive).
The same measure for `c1ccc(-c2c(-c3ccccc3)[n+](Cc3ccc4ccccc4c3)c(-c3ccc(-c4nc5ccccc5s4)cc3)n2Cc2ccc3ccccc3c2)cc1`: -57.2% (active).
For the molecule `OCC12CCCC(CO)(COC1)C2O` (stereo not given), the growth is 118% (inactive).
For `C#CCOc1cccc(Nc2ncc3ncn(C4CCN(C(=O)CCl)C4)c3n2)c1` (stereo not given) the value was -29% [6.25 µM] (active); for `COc1cccc(-c2nc3sccn3c2-c2ccnc(NCCNS(=O)(=O)c3ccccc3)n2)c1`, 69.9% (inactive).
